Bioassay records: PubChem, National Center for Advancing Translational Sciences (NCATS)
Compounds with a hit are over-represented: about 12% of the library has one in this group of screens.
Cycloheximide cs: counter-screen hit for Shiga toxin inhibitors, cycloheximide. cell reporter, cycloheximide protein synthesis inhibition counterscreen. max response, %. actives 12% (n = 300,000); in the data active = max response mostly above about 13%, no sharp cut-off; inactive = mostly below about 14%; also: read at 38.3 µM for the half of the compounds with a filed dose; 0% is about no effect
LASV entry inh: blocks Lassa virus binding to or entry into cells | Lassa virus pseudotype entry inhibition, cell reporter | Potency, µM (titrated, usually from 37.9 µM), for the others: at the top dose activity change, negative = inhibition, most hits filed as inhibitors | actives 1.2% (n = 300,000) | AID 540256; calls by dose curve; tested in HEK293 cells; also: potency is read from the fitted curve at half-maximal effect; % is scaled to controls: 0 for no effect and ±100 for the full control effect; nearly all actives have a fitted effect of over 50% in size
Marburg entry inh: Marburg virus entry inhibition | Marburg virus pseudotyped entry inhibition, cell reporter | Potency, µM (top dose mostly 37.8 µM), without a hit: at the highest dose activity change, negative = inhibition, actives largely listed as inhibitors | actives 1.8% (n = 300,000) | AID 540276; calls by dose curve; tested in HEK293 cells; also: potency is read from the fitted curve at half-maximal effect; % is scaled to controls: 0 for no effect and ±100 for the full control effect
Shiga inhibitor: inhibitors of Shiga toxin in Vero cells. Vero cells, Shiga toxin protein synthesis inhibition reporter. inhibition, % at 38.7 µM. actives 9.2% (n = 290,000). AID 2315; in the data active = inhibition mostly above about 28%, no sharp cut-off; inactive = mostly below about 43%; also: 0% is about no effect
The depositor's hits bear a star; ? = inconclusive; . = no result shown; + = active, no number; [ ] = another dose, or the depositor's remark.

SMILES	Cycloheximide cs	LASV entry inh	Marburg entry inh	Shiga inhibitor
CC1CCCC(C)N1C(=O)c1cc(-c2ccc3c(c2)OCO3)on1 (stereo not given)	54*	-27%	-30%[46.1 µM]	78*
Cc1cccc(NC(=O)c2ccc3c(c2)CCN3S(C)(=O)=O)c1	29*	?	28%	47*
O=C(CCNc1cc(Cl)cc(Cl)c1)c1cccs1	18*	?	-13%	43
Cc1ccc2nc3c(c(Nc4ccc5c(c4)OCCO5)c2c1)CCC3	10	14µM*	?	2
N/C(=N\OC(=O)c1ccc2ccccc2c1)c1cccc([N+](=O)[O-])c1	39*	8%	?	+
Cc1ccccc1-c1nc2ccccc2o1	11	18%	8%	-3
COc1cccc(-c2nc3c(c(SCc4ccccc4)n2)Cc2c(CO)cnc(C)c2O3)c1	.	3%[46.1 µM]	.	.
COc1ccccc1OCCC(=O)Nc1nc(C)cs1	15*	.	.	24
CC(C)C(=O)Nc1ccc(N2CCN(C)CC2)c(F)c1	22*	4%	22%[46.1 µM]	39
Oc1ccc(NCc2cccc(OCc3ccccc3)c2)cc1	22*	.	.	47
O=C(Cn1cnc2c(cnn2-c2ccccc2)c1=O)N1CCCc2ccccc21	-1	?	7.3µM*	-15
COc1ccccc1C1CC(c2cccs2)=NN1C(=O)CCC(=O)O (stereo not given)	-2	-5%[46.1 µM]	?	-2
Cc1csc(NC(=O)c2ccccc2O)n1	56*	-8%	?	89*
Nn1c(-c2ccccn2)nnc1-c1ccccn1	32*	-5%	-5%	57*
COC(=O)c1ccc(NC(=O)CS(=O)(=O)c2ccccc2)cc1	11*	.	.	46
Cc1cc(C)c(S(=O)(=O)NC2CC3CCC2C3)c(C)c1 (stereo not given)	-1	.	.	.
COc1ccccc1-n1c(CCC(=O)O)ccc1-c1ccccc1	32*	.	.	36*
COc1ccc(CN(C(=O)Nc2cccc(Cl)c2)c2ccccn2)cc1OC	.	-4%[46.1 µM]	-24%[46.1 µM]	.
Nc1nc2ccc(-c3nc4ccccc4o3)cc2s1	36*	?	?	13*
COc1cc(C(=O)N2CCC(O)(c3ccccc3)CC2)cc(OC)c1OC	-3	15%	7%	-12
O=C(CCNC(=O)c1ccc([N+](=O)[O-])cc1)NC1CCCc2ccccc21 (stereo not given)	.	?	2µM*	.
O=C(N/N=C/c1ccc(Cl)cc1Cl)c1cccc(N2CCCC2=O)c1	16*	3%	?	44
C/C(=N\OC(=O)Nc1ccccc1)c1ccc(C)cc1	.	-5%[46.1 µM]	?	.
COc1ccc(OC)c(NC(=O)N2CCCc3ccccc32)c1	25*	-21%[46.1 µM]	-16%[46.1 µM]	30
COc1ccccc1N1CCN(C(=O)CC(NC(=O)c2ccccc2Cl)c2ccccc2)CC1 (stereo not given)	.	-2%	?	.
SMILES	Cycloheximide cs	LASV entry inh	Marburg entry inh	Shiga inhibitor
O=C(COC(=O)Cc1cccs1)NCc1ccc(F)cc1	-1	?	-22%	-3
COC(=O)c1ccc(CNC(=O)c2cc3ccccc3oc2=O)cc1	1	-10%[46.1 µM]	1%[46.1 µM]	3
CCN(CC)CCNCc1nc2ccccc2c(=O)n1-c1ccc(F)cc1	-4	-11%	5%	-6
O=C(Nc1ccccc1N1CCOCC1)c1cc2c(s1)CCCCC2	40*	?	?	53*
CC(=O)Nc1ccc(/C=C/c2noc(-c3ccccc3O)n2)cc1	21	?	?	54*
COC(=O)c1ccc(-c2nc3ccc(C)cc3o2)cc1	76*	?	-22%	154*
Cc1cc(C)c2c(CC(=O)Nc3nnc(C(C)C)s3)coc2c1	.	-24%[46.1 µM]	?	.
COc1ccc(CCNC(=O)Nc2ccc(F)cc2F)cc1OC	21	.	.	26
CCc1ccc(NC(=O)Cn2c(=O)nc(-c3ccccc3F)c3cc(Cl)ccc32)cc1	.	-7%[46.1 µM]	.	.
Cc1ccc(/C=N/NC(=O)c2nnn(-c3nonc3N)c2CSc2ccc(Cl)cc2)o1	-1	.	.	-4
CC1CCCN1c1ccnc2cc(Cl)ccc12 (stereo not given)	.	-12%[46.1 µM]	?	.
O=C(O)c1ccc(N/N=C/c2ccc3c(c2)OCO3)cc1	-11	?	?	-41
COc1cc(N=Nc2ccc3ccccc3c2)ccc1O	47*	.	.	.
COc1cccc(NC(=O)Cc2nc(-c3ccccc3)sc2-c2ccc(C)cc2)c1	28*	0%[46.1 µM]	?	51*
COc1ccc(C2CC(c3ccccc3)Oc3cc(OC)c(OC)c(OC)c32)cc1 (stereo not given)	19	.	.	-2
COC(=O)c1cccc(-n2c(C)cc(C=O)c2C)c1C	19*	21%	?	49*
COc1ccccc1NC(=O)Nc1nc(-c2cccnc2)nc2ccccc12	.	.	7.1µM*	.
CC(C)COc1cccc(-c2cc(C(=O)Nc3ccon3)c3ccccc3n2)c1	1	-7%	?	-7
O=C(NC1CCS(=O)(=O)C1)c1ccc(-c2ccc(Br)cc2)o1 (stereo not given)	19*	-11%	7%	35
CCOc1ncnc2c1sc1nc3c(cc12)COC(C)(C)C3	.	17%	-3%	.
CCOC(=O)Nc1cc(N)ncn1	.	7%[46.1 µM]	1%	.
Cc1ccnc(NC(=O)CS(=O)(=O)c2ccccc2)c1	13	19%[46.1 µM]	?	89*
COc1cccc(/C=N/Nc2ccnc(=O)[nH]2)c1O	26*	?	?	56*
COc1ccccc1OCCSc1nc2ccccc2n1CC(=O)N1CCOCC1	.	23%[46.1 µM]	-8%[46.1 µM]	.
CC(C)COc1ncnc2c1sc1nc3c(cc12)COC(C)(C)C3	14	.	.	21*
SMILES	Cycloheximide cs	LASV entry inh	Marburg entry inh	Shiga inhibitor
O=C(NCc1ccco1)c1ccc(Br)s1	15	?	4%	-7
CCc1c(C)sc(NC(=O)c2ccco2)c1C#N	37*	.	.	69*
Cc1ccc(-n2cc(C(=O)c3ccc(F)cc3)nn2)cc1Cl	37*	9%	?	75*
C=C(C)C(=O)OCC(=O)NCc1ccccc1	36*	-10%	12%[46.1 µM]	114*
CN(c1ccc(C(=O)Nc2ccc(Cl)cn2)cc1)S(=O)(=O)c1ccccc1	12	.	.	20
COc1ccc(-n2c(C)cc(-c3cn4cccc(C)c4n3)c2C)cc1	2	?	?	10
COc1ccccc1C(=O)Nc1cc(C)on1	45*	5%	2%	.
Cc1ccc(NC(=O)Cc2coc3c(C)c(C)ccc23)cc1Cl	.	0%[46.1 µM]	-5%[46.1 µM]	.
COc1cccc(/C=N/n2c(C)nc3ccccc32)c1OC	21	3%	-3%	38*
CN(C(=O)COC(=O)c1ccc([N+](=O)[O-])cc1Cl)C1CCCCC1	8	.	.	27
COc1ccc2[nH]cc(CCNC(=O)CS(=O)(=O)Cc3ccccc3)c2c1	-5	?	?	-1
